# Assay results from the supplement of paper PMC10338343.
# ± gives the standard deviation. Whole data set: some 8,200 sequences, median “pre-steady-state target cleavage rate” near 0.024, cut for the highest 2% near 1.3. This is one part of a sample in which the highest values are shown more often than they occur.
# Tested on: MIWI (PIWIL1) piRISC loaded with L1MC piRNA (30 nt)
# Test: pre-steady-state target cleavage rate (min^-1); MIWI and MILI are mouse PIWI proteins and EfPiwi is from a freshwater sponge; tags in brackets are library labels; higher = faster piRNA-guided slicing of the target
# Conditions: guide: L1MC piRNA 5'p-UAACUAAAUACUAUGCAAGCUGUAGGUCCU
# Procedure: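 Cleave-'n-Seq: a library of target RNAs (target site embedded in constant flanks, ACAGCATTCCGCGTTAGTGATATCCG... 5' flank; DNA-blocked outside the site) at 0.1 nM was incubated with 1 nM active mouse MILI or MIWI piRISC (synthetic 5'-monophosphorylated piRNA guide) with or without 500 nM mouse GTSF1 at 33 °C for 1 min to 16 h. Uncleaved targets were sequenced and normalised to non-target controls, and the pooled three trials were fitted to a burst-and-steady-state model to give the pre-steady-state cleavage rate (min^-1; k3 is constrained to at most 1e-4). Sequence is the target site only; target names encode pairing extent (gX:gY) and contiguous / 1-mismatch / 2-mismatch / bulge geometry. Fits with R² ≤ 0 are excluded.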
# [1] = auxiliary factor: 500 nM mouse GTSF1
# [2] = auxiliary factor: none (no GTSF1)
sequence,measurement,setting,value
AGGACCUACAGCUUAGCAUAGUAUUUAGUUA,pre-steady-state target cleavage rate,[1],1.37 ± 0.052
same,pre-steady-state target cleavage rate,[2],0.0387 ± 0.011
AGGACGAACAGCUUGCAUAGUAUUUACAAA,pre-steady-state target cleavage rate,[1],0.245 ± 0.037
same,pre-steady-state target cleavage rate,[2],0.00641 ± 0.0027
AGGACCUACAGCUGUGCAUAGUAUUUAGUUA,pre-steady-state target cleavage rate,[1],1.29 ± 0.063
same,pre-steady-state target cleavage rate,[2],0.0583 ± 0.012
UCCUGGAUGUCCUUGCAUAGUUUUUACUUA,pre-steady-state target cleavage rate,[1],0.00583 ± 0.0041
UGGACCUACAGGUUGGAUAGUAUUUAGUUA,pre-steady-state target cleavage rate,[1],1.33 ± 0.091
same,pre-steady-state target cleavage rate,[2],0.0484 ± 0.0079
UCCACCUACAGCUUGCAUAGUUUUUACUUA,pre-steady-state target cleavage rate,[1],0.173 ± 0.03
same,pre-steady-state target cleavage rate,[2],0.0106 ± 0.0026
UCCUGCUACUGCUUGCAUAGUAUAUAGUUA,pre-steady-state target cleavage rate,[1],0.226 ± 0.024
same,pre-steady-state target cleavage rate,[2],0.0142 ± 0.0034
UGGACCUACAGCUUGCAUAGUAUUUCGUUA,pre-steady-state target cleavage rate,[1],0.411 ± 0.054
same,pre-steady-state target cleavage rate,[2],0.0397 ± 0.0067
AGGACCUACAGCAUCCAUAGUAUUUAGUUA,pre-steady-state target cleavage rate,[1],0.319 ± 0.053
AGGACCAACAGCUUGCAUAGUAUUUAGAUA,pre-steady-state target cleavage rate,[1],0.509 ± 0.045
same,pre-steady-state target cleavage rate,[2],0.0557 ± 0.011
UGGACCUACAACUUGCAUAGUAUUUAGUUA,pre-steady-state target cleavage rate,[1],1.5 ± 0.062
same,pre-steady-state target cleavage rate,[2],0.08 ± 0.013
UCCUGGAUGAGCUUGCAUAGUAUUUAGUGA,pre-steady-state target cleavage rate,[1],0.703 ± 0.047
same,pre-steady-state target cleavage rate,[2],0.0519 ± 0.0094
UCCUGCUUCAGCUUGCAUAGUAUUUAGUAA,pre-steady-state target cleavage rate,[1],0.537 ± 0.036
same,pre-steady-state target cleavage rate,[2],0.0275 ± 0.0068
UCCUGCUACAGCUUGCAUAGUUAUUUAGUUA,pre-steady-state target cleavage rate,[1],0.073 ± 0.013
same,pre-steady-state target cleavage rate,[2],0.00386 ± 0.0025
UCGACCUCCAGCUUGCAUAGUAUUUAGUUA,pre-steady-state target cleavage rate,[1],1.17 ± 0.06
same,pre-steady-state target cleavage rate,[2],0.0635 ± 0.0099
UGGACCUACAGCUUGCUUAGUAUUUAGUUA,pre-steady-state target cleavage rate,[1],1.56 ± 0.094
same,pre-steady-state target cleavage rate,[2],0.0426 ± 0.011
UCCUGGAAGAGCUUGCUUAGUAUUUAGUUA,pre-steady-state target cleavage rate,[1],0.761 ± 0.051
same,pre-steady-state target cleavage rate,[2],0.0227 ± 0.0089
UCCUGGAACAGCUUGCAUAGUACUUUAGUUA,pre-steady-state target cleavage rate,[1],0.472 ± 0.036
same,pre-steady-state target cleavage rate,[2],0.00827 ± 0.0032
UGGACCAACAGCUUGGAUAGUAUUUAGUUA,pre-steady-state target cleavage rate,[1],1.49 ± 0.054
same,pre-steady-state target cleavage rate,[2],0.0691 ± 0.011
UGGACCUACAGCGUGCAUAGUAUUUAGUUA,pre-steady-state target cleavage rate,[1],1.43 ± 0.065
same,pre-steady-state target cleavage rate,[2],0.0647 ± 0.013
UCCUGCUUCAGCUUGCAUAGUAUUUAGUUA,pre-steady-state target cleavage rate,[1],1.19 ± 0.051
same,pre-steady-state target cleavage rate,[2],0.0684 ± 0.012
UCCUCCUACAGCUAGCAUAGUAUUUAGUUA,pre-steady-state target cleavage rate,[1],0.838 ± 0.03
same,pre-steady-state target cleavage rate,[2],0.016 ± 0.0034
UCCACCUACAGCUUGCAUAGUAUAUACAAA,pre-steady-state target cleavage rate,[1],0.413 ± 0.089
ACGACGUACAGCUUGCAUAGUAUUUAGUUA,pre-steady-state target cleavage rate,[1],1.55 ± 0.071
same,pre-steady-state target cleavage rate,[2],0.077 ± 0.013
UCCUGGAUGUCGAACGUUUGUAUAUAGUUA,pre-steady-state target cleavage rate,[1],< 0.0001
UCCUGGAUGAGCUAGCAUAGUAUUUAGAAA,pre-steady-state target cleavage rate,[1],0.124 ± 0.029
UCGACCUACAGCUUGCAUAGUAUUUUAGUUA,pre-steady-state target cleavage rate,[1],1.21 ± 0.053
same,pre-steady-state target cleavage rate,[2],0.0302 ± 0.0073
UCGAGCUACAGCUUGCAUAGUAUUUUGUUA,pre-steady-state target cleavage rate,[1],1.06 ± 0.06
same,pre-steady-state target cleavage rate,[2],0.0528 ± 0.0088
ACGAGCUACAGCUUGCAUAGUAUUUAGUUA,pre-steady-state target cleavage rate,[1],1.54 ± 0.057
same,pre-steady-state target cleavage rate,[2],0.094 ± 0.016
AGGACCUACUGCUUGCAAAGUAUUUAGUUA,pre-steady-state target cleavage rate,[1],1.11 ± 0.057
same,pre-steady-state target cleavage rate,[2],0.0455 ± 0.0095
UCCUGGAUGUCGAACCAUACUAAUUAGUUA,pre-steady-state target cleavage rate,[2],< 0.0001
